Assay results from PubChem BioAssay AID687001 (Broad Institute, 2013).
Entries with a potency or affinity are not part of this list. Unmarked numbers belong to inactive results.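 The calls were made as follows: active = signal-lowering compounds whose fitted half-maximal concentration is at or below twice the top tested dose in every run; inconclusive = runs disagree, flat 30 to 70% inhibition, or poor curve fit; inactive = the rest.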

target: Protein S100-A4 (Homo sapiens) (UniProt P26447); assay: S100A4-myosin IIA binding inhibitor potency, dose response, biochemical, fluorescence polarization, cherry-picked hits (AID 687001); conditions: FP, S100A4/TAMRA-myosin IIA peptide binding; series mostly up to 11 µM; activity change, negative = inhibition: at the top concentration;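 also: 0% = DMSO neutral control wells and -100% = TFP positive control wells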
Sequence (P26447 whole entry, looked up): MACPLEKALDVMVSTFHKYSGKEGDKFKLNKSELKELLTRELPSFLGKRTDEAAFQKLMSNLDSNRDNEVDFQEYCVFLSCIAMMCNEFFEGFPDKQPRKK

| SMILES | activity change, negative = inhibition |
| --- | --- |
| COC(=O)C1=C(c2cc3ccccc3s2)C[C@@H]2CC[C@H]1N2C(=O)NCc1ccc(C(F)(F)F)cc1 | 5.22% |
| O=C(Cc1cccnc1)N1CCCCN2[C@@H](CO)[C@@H](c3ccc(C#CC4(O)CCCC4)cc3)[C@@H]2C1 | 5.28% |
| COc1ccc(OC)c(N2C(=O)CC(=O)NC2=O)c1 | -4.19% |
| O=Cc1cn(Cc2ccc(Br)cc2)c2ccccc12 | 5.46% |
| O=C(O)Cn1cc(/C=C2\C(=O)NC(=O)N(c3ccc(Br)cc3)C2=O)c2ccccc21 | 56.4% |
| C=CCN1CC[C@]23c4c5ccc(O)c4OC2C(O)CC[C@@]3(O)[C@H]1C5 (stereo partly specified) | -3.07% |
| CCN(CC)C(=O)[C@@H]1C=C2c3cccc4[nH]c(Br)c(c34)C[C@H]2N(C)C1 | -11.1% |
| CCOC(=O)C1=C(N)OC2=C(C(=O)CC(C)(C)C2)C12C(=O)Nc1ccccc12 (stereo unspecified) | -3.72% |
| Cc1c(OC(=O)N(C)C)ccc2c1O/C(=C\c1ccco1)C2=O | 69.8% |
| COC(C)(C)CCCC(C)C/C=C/C(C)=C/C(=O)OC(C)C (stereo unspecified) | 0.557% |
| CCOC(=O)c1ccc(N=Cc2c(O)n(-c3ccccc3F)c(=S)[nH]c2=O)cc1 | 84.4% |
| c1ccc(-c2ccncc2)cc1 | -1.21% |
| CCC12CCN(CC3(O)CC3)C(Cc3ccc(O)cc31)C2(C)C (stereo unspecified) | -4.42% |
| O=C(O)[C@H]1[C@H](CO)[C@H]2Cn3c(ccc(-c4ccncc4)c3=O)[C@@H]1N2C(=O)C1CCCCC1 | -2.81% |
| COC(=O)[C@]1(C)C[C@H]1[C@H](NP(=O)(c1ccccc1)c1ccccc1)c1ccccc1 | -6.74% |
| CCCCn1nnnc1C(c1cccc2ccccc12)N1CCC2(CC1)C(=O)NCN2c1ccccc1 (stereo unspecified) | -4.61% |
| CCCCCSc1cc(O)c(C(CNC)C(C)C)cc1OC (stereo unspecified) | -5.9% |
| Cc1c(C)c2ccc(OCC(=O)N3CCC(C(=O)O)(c4ccccc4)CC3)cc2oc1=O | -1.79% |
| Cc1ccccc1C(=O)N1Cc2ccccc2-n2nncc2C1 | -5.64% |
| O=[N+]([O-])c1cc(Cl)c(Cl)cc1Cl | -2.95% |
| CN(C)c1cc[n+](CC(O)C[n+]2ccc(N(C)C)cc2)cc1 | -0.214% |
